Bioassay records as filed in PubChem.
HCV inhibitor: HCV inhibition; Huh7.5.1 HCVcc-Cre infection, luciferase reporter, 44 h; Potency, µM (series often up to 41.8 µM), inactives show at the highest dose activity change, negative = inhibition, most hits filed as inhibitors; 340,000 tested, 3.4% active; active = well fitted inhibition curve with a large enough effect; inconclusive = small, poorly fitted or top-dose-only effect, or another doubt; inactive = no such curve, though single readings can be large or run the other way; note: potency is the fitted concentration of half-maximal effect; % is set by controls: 0 for no effect and ±100 for the full control effect
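Infectious HCV cell culture screen: compound-treated cells (1,000/well, pre-plated 4 h) are infected with HCVcc-Cre at roughly 0.5 moi and grown 44 h. Infection is quantified by luciferase signal after 15 min substrate incubation at room temperature.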
Lassa entry inh: inhibitors of Lassa virus binding or cell entry | Lassa virus pseudotype entry inhibition, cell reporter | Potency, µM (top dose mostly 37.9 µM), for the others: at the highest dose activity change, negative = inhibition, most hits filed as inhibitors | 300,000 tested, 1.2% active; calls by dose curve; tested in HEK293 cells; note: potency is the fitted concentration of half-maximal effect; % is set by controls: 0 for no effect and ±100 for the full control effect; nearly all actives have a fitted effect of over 50% in size
Marburg entry inh: blocks Marburg virus binding to or entry into cells; 300,000 tested, 1.8% active; Potency, µM (series often up to 37.8 µM), for the others: at the top dose activity change, negative = inhibition, usual class: inhibitors; Marburg virus pseudotyped entry inhibition, cell reporter; calls by dose curve; tested in HEK293 cells; note: potency is the fitted concentration of half-maximal effect; % is set by controls: 0 for no effect and ±100 for the full control effect
SARS PLpro yeast: inhibitors of SARS-CoV papain-like protease in yeast | S. cerevisiae expressing SARS-CoV PLpro, growth rescue | Potency, µM (highest dose often 32.9 µM), without a hit: at the highest dose activity, positive = growth rescue, hits mostly activators | 330,000 tested, 0.19% active | AID 485353; calls by dose curve; note: potency is the fitted concentration of half-maximal effect; 0% is about no effect; nearly all actives have a fitted effect of over 55% in size
HCMV antiviral: human cytomegalovirus inhibition; 410,000 tested, 4.5% active; activity change, negative = inhibition, % at 57.5 µM; HFF cells, HCMV-luciferase reporter, 72 h; hits give low values; in the data active = activity change below about -60%; inconclusive = no clear call, values can overlap the other calls; inactive = above about -39%; note: % is set by controls: 0 for no effect and ±100 for the full control effect
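Human foreskin fibroblasts infected with luciferase-reporter HCMV at MOI 1 PFU/cell, compounds at two doses. Luciferase measured 72 h post infection; normalized to buffer-only basal and Salinomycin (10uM) controls.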
FMDV inh: blocks foot and mouth disease virus; Potency, µM (titrated, usually from 57.9 µM), inactives show top-dose activity change, negative = inhibition, hits mostly inhibitors; FMDV antiviral cell-based qHTS; 410,000 tested, 1.2% active; AID 1159524; calls by dose curve; tested in HEK293T cells; note: read-out not given here; potency is the fitted concentration of half-maximal effect; % is set by controls: 0 for no effect and ±100 for the full control effect; nearly all actives have a fitted effect of over 45% in size
Active calls of the source: *; ? = inconclusive; . = no result shown; [ ] = dose if it differs, or a comment. The list is not random: actives were taken first. Their share in the collection is about 8%.

SMILES	HCV inhibitor	Lassa entry inh	Marburg entry inh	SARS PLpro yeast	HCMV antiviral	FMDV inh
COc1ccc2cc(Br)ccc2c1CC(=O)NC1CC(C)(C)NC(C)(C)C1	11.2µM*	?	18.3µM*	10.3%	48.5	0.0%
CCOC(=O)CN1C(=O)S/C(=C/c2ccc(N3CCCCC3)o2)C1=O	9.0%	-10.8%	19.5%	-14.5%	-19.1	-6.1%
O=C(NCCc1c[nH]c2ccccc12)C1CCC(Cn2c(=S)[nH]c3ccccc3c2=O)CC1 (centres undefined)	4.47µM*	?	?	-6.9%	-67.7*	-5.4%
COc1ccc(S(=O)(=O)N(CC(=O)Nc2cccc(C(F)(F)F)c2)c2ccc(C)cc2)cc1	.	?	?	.	-35.5	-16.4%
COc1ccccc1CNC(=O)c1cnn(-c2nccc(-c3cccs3)n2)c1C	.	.	.	.	.	49.0%
COc1cc(/C=N/NC(=O)c2ccc(O)cc2)ccc1Oc1ccc([N+](=O)[O-])cn1	?	-14.4%	?	-8.0%	-61.7*	-19.9%
O=C(Nc1ccc(N2CCN(Cc3ccccc3)CC2)cc1)c1cccnc1	-31.5%	-21.3%	-13.2%	3.1%	-61.1*	-25.1%
COc1ccc(N(C(=O)/C=C\C(=O)Nc2ccc(Cl)cc2)C(C(=O)NCc2ccco2)c2ccc(C)cc2)cc1 (centres undefined)	.	?	.	.	-39.9	-13.1%
CC(C)c1ccc(COC(=O)CN2C(=O)NC3(CCCCC3C)C2=O)cc1 (centres undefined)	14.1µM*	?	?	2.0%	-0.2	0.0%
COc1ccc(NC(=O)C(=O)NCC2(c3ccccc3)CCCC2)c(OC)c1	.	-22.9%[46.1 µM]	7.6%[46.1 µM]	.	3.7	-22.0%
COc1cc(-c2cnc3ccccc3c2)cc2c1OCCN(S(=O)(=O)C[C@]13CC[C@H](CC1=O)C3(C)C)C2	.	.	.	.	.	-0.8%
Cn1c2ccccc2c(=O)c2c(=O)n(-c3ccccc3)c(C3CCCCC3)nc21	13.4%	1.0%	?	-22.2%	50.1	-39.3%
CCOc1ccccc1OCCCC(=O)N(C)CC(=O)Nc1cc(C)ccc1C	-9.7%	-0.5%	1.9%[46.1 µM]	-1.5%	-70.5*	-2.6%
CC(C)Cc1ccc(C(C)C(=O)Nc2cccnc2)cc1 (centres undefined)	3.16µM*	1.2%[46.1 µM]	?	1.9%	-77.9*	-26.2%
CCOc1ccccc1C1C2=C(COC2=O)Nc2cc3c(cc21)OCO3 (centres undefined)	?	?	?	-0.6%	-94.3*	-0.2%
CCCc1cc(=O)oc2cc(C)cc(OCC(=O)NCCN3CCOCC3)c12	-23.9%	.	.	-6.5%	-7.4	-17.5%
CNC(=S)N/N=C/c1c(C(=O)OC)cnn1-c1ccc(F)cc1F	-10.1%	-1.9%	-19.7%[46.1 µM]	0.4%	-13.1	?
CCN(CC)CCN1CNC(=S)N(c2ccccc2OC)C1	19.9%	11.1%	1.1%[46.1 µM]	1.2%	-64.8*	0.4%
COc1cc(N=Nc2cccc(S(N)(=O)=O)c2)c2ccccc2c1N	?	-3.9%[46.1 µM]	9.3%[46.1 µM]	-2.0%	-65.5*	?
COc1ccc(NC(=O)c2ccc3c(c2)NC(=O)CS3)cc1	?	.	.	2.0%	7.2	30.9%
Cc1ccc(C)c(-c2nnc(NC(=O)c3ccc([N+](=O)[O-])o3)o2)c1	?	?	-16.2%	-26.8%	-74.1*	-12.9%
O=C(CNC(=O)c1ccccc1)N/N=C/c1cccs1	13.5%	-3.6%[46.1 µM]	2.3%[46.1 µM]	0.1%	?	5.6%
COc1cc2c3nnc(-c4ccccc4)c-3cn(Cc3ccccc3F)c2cc1OC	?	?	?	1.1%	-97.3*	-15.2%
COc1cc(CNCCO)ccc1OCC(=O)Nc1ccc(Br)cc1	5.62µM*	20.6%	-29.4%	3.4%	55.0	4.0%
CC(C)c1ccc(NC(=O)c2cn(C3CCCC3)c(=O)c3c2c2ccccc2n3C)cc1	.	4.4%[46.1 µM]	-2.3%[46.1 µM]	.	-8.5	-21.6%
SMILES	HCV inhibitor	Lassa entry inh	Marburg entry inh	SARS PLpro yeast	HCMV antiviral	FMDV inh
COc1ccc(/C=C/C(=O)Nc2ccc3nc(N4CCC(C)CC4)cc(C)c3c2)cc1OC	.	?	10µM*	.	-87.6*	-13.4%
CCC(C)NC(=O)c1ccc(CN2CCc3ccccc3C2)cc1 (centres undefined)	-12.7%	.	.	-0.7%	36.3	-12.4%
CC(=O)c1cccc(NC(=O)N2CCc3ccccc3C2)c1	3.9%	-1.4%	?	0.7%	77.1	44.2%
O=C(Nc1c2c(nn1-c1ccc(Cl)cc1)CS(=O)(=O)C2)c1ccc(Br)cc1	.	?	.	.	-75.9*	?
COc1ccc(Cl)cc1N/C(N)=N/c1nc(C)cc(=O)[nH]1	-10.7%	-30.0%[46.1 µM]	3.8%[46.1 µM]	1.1%	-0.7	1.1%
Cc1cc(C)c(S(=O)(=O)/N=C2\C=C(NS(=O)(=O)c3ccccc3)C(=O)c3ccccc32)c(C)c1	8.8%	22.6%[46.1 µM]	?	-0.4%	55.5	48.7%
